About 83,000 compounds went through this panel and 20% of them were active in at least one assay; those are over-represented in the sample as a whole.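 96-well plates, one dose, 48 hours. Percent growth reported; active if below 10.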 Activity calls are given as the source filed them.
Tests used:
Test in all cases: NCI-60 one-dose screen, 48 h (100 = growth as untreated, 0 = no growth, -100 = all killed)
Conditions in all cases: 10 µM unless noted
NCI-H23 lung = tested on: NCI-H23 lung
NCI-H226 lung = tested on: NCI-H226 lung
NCI-H322M lung = tested on: NCI-H322M lung
HOP-62 NSCLC = tested on: HOP-62 NSCLC
NCI-H460 lung = tested on: NCI-H460 lung
HOP-92 NSCLC = tested on: HOP-92 NSCLC
NCI-H522 lung = tested on: NCI-H522 lung
A549/ATCC NSCLC = tested on: A549/ATCC NSCLC
786-0 renal = tested on: 786-0 renal
COLO 205 colon = tested on: COLO 205 colon

Measured: growth

CCC(/C=C\C(C)=O)CC
inactive: NCI-H23 lung 101% | NCI-H226 lung 107% | NCI-H322M lung 99% | HOP-62 NSCLC 94.9% | NCI-H460 lung 100% | HOP-92 NSCLC 102% | NCI-H522 lung 106% | A549/ATCC NSCLC 104% | 786-0 renal 101% | COLO 205 colon 107%

COC(=O)C1=C(C)C(=O)CC1
inactive: NCI-H23 lung 120% | NCI-H226 lung 109% | NCI-H322M lung 115% | HOP-62 NSCLC 114% | NCI-H460 lung 118% | HOP-92 NSCLC 113% | NCI-H522 lung 101% | A549/ATCC NSCLC 112% | 786-0 renal 108% | COLO 205 colon 141%

O=C1NC(=O)/C(=C\c2ccncc2)N1
inactive: NCI-H23 lung 102% | NCI-H226 lung 99.8% | NCI-H322M lung 107% | HOP-62 NSCLC 94.2% | NCI-H460 lung 102% | HOP-92 NSCLC 85.7% | NCI-H522 lung 94.7% | A549/ATCC NSCLC 106% | 786-0 renal 106% | COLO 205 colon 103%

O=C(NCc1ccccc1)c1cccc([N+](=O)[O-])c1
inactive: NCI-H23 lung 110% | NCI-H226 lung 105% | NCI-H322M lung 96.7% | HOP-62 NSCLC 94.6% | NCI-H460 lung 103% | HOP-92 NSCLC 77.8% | NCI-H522 lung 84.1% | A549/ATCC NSCLC 88.2% | 786-0 renal 94.9% | COLO 205 colon 116%

CCOC(=O)c1ccc(Nc2sc(C(=O)c3ccc(Br)cc3)c(N)c2C#N)cc1
active: NCI-H522 lung 8.98%
inactive: NCI-H23 lung 45.4% | NCI-H226 lung 56% | NCI-H322M lung 37.9% | HOP-62 NSCLC 24% | NCI-H460 lung 13.1% | HOP-92 NSCLC 40.1% | A549/ATCC NSCLC 30.7% | 786-0 renal 22.8% | COLO 205 colon 11.4%

O=C1NCC2CCCC1C2 (stereo not given)
inactive: NCI-H23 lung 105% | NCI-H226 lung 104% | NCI-H322M lung 96.8% | HOP-62 NSCLC 115% | NCI-H460 lung 120% | HOP-92 NSCLC 130% | NCI-H522 lung 90.3% | A549/ATCC NSCLC 97.6% | 786-0 renal 99.5% | COLO 205 colon 119%

CCOC(=O)c1c[nH][nH]c1=O
inactive: NCI-H23 lung 93.4% | NCI-H226 lung 101% | NCI-H322M lung 122% | HOP-62 NSCLC 89.2% | NCI-H460 lung 106% | HOP-92 NSCLC 111% | NCI-H522 lung 103% | A549/ATCC NSCLC 125% | 786-0 renal 94.3% | COLO 205 colon 124%

CC(C)C(C)(C)C(=O)C(C)(C)C(C)(C)C
inactive: NCI-H23 lung 90.6% | NCI-H226 lung 90.5% | NCI-H322M lung 97.9% | HOP-62 NSCLC 103% | NCI-H460 lung 101% | HOP-92 NSCLC 88.3% | NCI-H522 lung 92.4% | A549/ATCC NSCLC 93.3% | 786-0 renal 108% | COLO 205 colon 104%

CCCCCCCCCCCCCC/C=C\C(CC(=O)O)C(=O)O (stereo not given)
inactive: NCI-H23 lung 108% | NCI-H226 lung 109% | NCI-H322M lung 117% | HOP-62 NSCLC 105% | NCI-H460 lung 106% | HOP-92 NSCLC 106% | NCI-H522 lung 107% | A549/ATCC NSCLC 103% | 786-0 renal 103% | COLO 205 colon 97.7%

O=[N+]([O-])c1ccc2[nH]c(=S)n(/C=C(/c3ccc(Cl)cc3Cl)S(=O)(=O)Cc3ccc(Cl)cc3Cl)c2c1
inactive: NCI-H23 lung 96.2% | NCI-H226 lung 106% | NCI-H322M lung 100% | HOP-62 NSCLC 90.3% | NCI-H460 lung 108% | HOP-92 NSCLC 112% | NCI-H522 lung 88.6% | A549/ATCC NSCLC 83.3% | 786-0 renal 94.6% | COLO 205 colon 99%

Cc1cc2nc(C)c(C)nc2cc1C
inactive: NCI-H23 lung 93.7% | NCI-H226 lung 84% | NCI-H322M lung 118% | HOP-62 NSCLC 92.5% | NCI-H460 lung 101% | HOP-92 NSCLC 63.8% | NCI-H522 lung 95.6% | A549/ATCC NSCLC 101% | 786-0 renal 103% | COLO 205 colon 98.7%

O=C(O)Cc1ccc(Cl)cc1
inactive: NCI-H23 lung 114% | NCI-H226 lung 96% | NCI-H322M lung 108% | HOP-62 NSCLC 86.9% | NCI-H460 lung 107% | HOP-92 NSCLC 38.8% | NCI-H522 lung 101% | A549/ATCC NSCLC 120% | 786-0 renal 93.7% | COLO 205 colon 107%

C=CCC(O)C=C (stereo not given)
inactive: NCI-H23 lung 101% | NCI-H226 lung 103% | NCI-H322M lung 91.7% | HOP-62 NSCLC 109% | NCI-H460 lung 107% | HOP-92 NSCLC 109% | NCI-H522 lung 108% | A549/ATCC NSCLC 99.4% | 786-0 renal 97.5% | COLO 205 colon 106%

CCCCn1cnc2c(=O)[nH]cnc21
inactive: NCI-H23 lung 106% | NCI-H226 lung 107% | NCI-H322M lung 104% | HOP-62 NSCLC 105% | NCI-H460 lung 119% | HOP-92 NSCLC 89.3% | NCI-H522 lung 98.6% | A549/ATCC NSCLC 107% | 786-0 renal 105% | COLO 205 colon 111%

O=C(O)C1CCCN1C(=O)OCc1ccccc1 (stereo not given)
inactive: NCI-H23 lung 104% | NCI-H226 lung 108% | NCI-H322M lung 104% | HOP-62 NSCLC 127% | NCI-H460 lung 102% | HOP-92 NSCLC 122% | NCI-H522 lung 85.6% | A549/ATCC NSCLC 93.7% | 786-0 renal 106% | COLO 205 colon 107%

O=CNCCc1ccccc1
inactive: NCI-H23 lung 102% | NCI-H226 lung 98.9% | NCI-H322M lung 106% | HOP-62 NSCLC 90.8% | NCI-H460 lung 111% | HOP-92 NSCLC 88.5% | NCI-H522 lung 104% | A549/ATCC NSCLC 96.8% | 786-0 renal 102% | COLO 205 colon 103%

N#Cc1ccc2nc[nH]c2c1
inactive: NCI-H23 lung 99.1% | NCI-H226 lung 90.9% | NCI-H322M lung 108% | HOP-62 NSCLC 110% | NCI-H460 lung 107% | HOP-92 NSCLC 101% | NCI-H522 lung 102% | A549/ATCC NSCLC 101% | 786-0 renal 106% | COLO 205 colon 112%

CC1CN(CCO)CC(C)O1 (stereo not given)
inactive: NCI-H23 lung 106% | NCI-H226 lung 95.2% | NCI-H322M lung 102% | HOP-62 NSCLC 99.3% | NCI-H460 lung 110% | HOP-92 NSCLC 103% | NCI-H522 lung 108% | A549/ATCC NSCLC 100% | 786-0 renal 104% | COLO 205 colon 117%

Cn1c(=O)c2[nH]c(CC(=O)O)nc2n(C)c1=O
inactive: NCI-H23 lung 100% | NCI-H226 lung 90.9% | NCI-H322M lung 99.6% | HOP-62 NSCLC 97.2% | NCI-H460 lung 110% | HOP-92 NSCLC 113% | NCI-H522 lung 86.4% | A549/ATCC NSCLC 91.4% | 786-0 renal 106% | COLO 205 colon 109%

CC(CC(CCC(=O)O)(c1ccccc1)c1ccccc1)N(C)C (stereo not given)
inactive: NCI-H23 lung 98.8% | NCI-H226 lung 95.3% | NCI-H322M lung 95.9% | HOP-62 NSCLC 96.6% | NCI-H460 lung 107% | HOP-92 NSCLC 102% | NCI-H522 lung 105% | A549/ATCC NSCLC 89.8% | 786-0 renal 98.5% | COLO 205 colon 104%

O=C1C=Cc2ccccc2/C1=C/c1[nH]c(=O)[nH]c1O
inactive: NCI-H23 lung 51.7% | NCI-H226 lung 45.2% | NCI-H322M lung 57.8% | HOP-62 NSCLC 41.3% | NCI-H460 lung 84.8% | HOP-92 NSCLC 45.9% | A549/ATCC NSCLC 82% | 786-0 renal 27.6% | COLO 205 colon 34.3%
active: NCI-H522 lung -17.7%

COc1cc(OC)c2cc(C(=O)c3ccc(C#N)cc3)c(=O)oc2c1
inactive: NCI-H23 lung 96.9% | NCI-H226 lung 92.2% | NCI-H322M lung 92.3% | HOP-62 NSCLC 88.6% | NCI-H460 lung 107% | HOP-92 NSCLC 107% | NCI-H522 lung 93.1% | A549/ATCC NSCLC 99% | 786-0 renal 84% | COLO 205 colon 117%

O=C(OCC1CCCO1)c1ccc([N+](=O)[O-])cc1 (stereo not given)
inactive: NCI-H23 lung 105% | NCI-H226 lung 92.5% | NCI-H322M lung 100% | HOP-62 NSCLC 92.6% | NCI-H460 lung 95.5% | HOP-92 NSCLC 91.8% | NCI-H522 lung 94.2% | A549/ATCC NSCLC 90.9% | 786-0 renal 91% | COLO 205 colon 103%

CCOC(=O)c1ccc(NC(C)=O)o1
inactive: NCI-H23 lung 105% | NCI-H226 lung 95% | NCI-H322M lung 108% | HOP-62 NSCLC 86.3% | NCI-H460 lung 87.2% | HOP-92 NSCLC 103% | NCI-H522 lung 95.2% | A549/ATCC NSCLC 76.2% | 786-0 renal 105% | COLO 205 colon 106%

NC(=S)N/N=C/c1ccc(Cl)cc1
inactive: NCI-H23 lung 98.1% | NCI-H226 lung 97.5% | NCI-H322M lung 104% | HOP-62 NSCLC 113% | NCI-H460 lung 106% | HOP-92 NSCLC 91% | NCI-H522 lung 87.8% | A549/ATCC NSCLC 106% | 786-0 renal 104% | COLO 205 colon 131%

CC(=O)NNC(=S)N/C=C/c1c(C)ccc([N+](=O)[O-])c1[N+](=O)[O-]
inactive: NCI-H23 lung 94.8% | NCI-H226 lung 110% | NCI-H322M lung 111% | HOP-62 NSCLC 103% | NCI-H460 lung 102% | HOP-92 NSCLC 100% | NCI-H522 lung 87.8% | A549/ATCC NSCLC 102% | 786-0 renal 97.2% | COLO 205 colon 101%

CC(=O)/C(C)=N\OC(=O)Nc1ccccc1
inactive: NCI-H23 lung 93.8% | NCI-H226 lung 104% | NCI-H322M lung 101% | HOP-62 NSCLC 94.8% | NCI-H460 lung 107% | HOP-92 NSCLC 92.9% | NCI-H522 lung 98.3% | A549/ATCC NSCLC 103% | 786-0 renal 100% | COLO 205 colon 96.4%

O=C1C=CC(=O)C2=C1CCCC2
inactive: NCI-H23 lung 86.4% | NCI-H226 lung 79.6% | NCI-H322M lung 92% | HOP-62 NSCLC 92.4% | NCI-H460 lung 95.9% | HOP-92 NSCLC 135% | NCI-H522 lung 94% | A549/ATCC NSCLC 95.8% | 786-0 renal 107% | COLO 205 colon 110%

Cc1ccc(N2C(=O)c3cccc4c(N)c(S(=O)(=O)O)cc(c34)C2=O)cc1
inactive: NCI-H23 lung 95.7% | NCI-H226 lung 89.7% | NCI-H322M lung 114% | HOP-62 NSCLC 107% | NCI-H460 lung 104% | HOP-92 NSCLC 86.1% | NCI-H522 lung 84.5% | A549/ATCC NSCLC 104% | 786-0 renal 104% | COLO 205 colon 109%

Cc1cc(C)cc(OCC(=O)O)c1
inactive: NCI-H23 lung 97% | NCI-H226 lung 91.4% | NCI-H322M lung 95.9% | HOP-62 NSCLC 95.5% | NCI-H460 lung 110% | HOP-92 NSCLC 109% | NCI-H522 lung 93.7% | A549/ATCC NSCLC 104% | 786-0 renal 98.2% | COLO 205 colon 119%

— PubChem BioAssay (NCI)
